Source: PubChem (Sanford-Burnham Center for Chemical Genomics)
Hits are enriched below; roughly 2.9% of the tested compounds scored in any of these assays.
Cardio protect: modulators protecting cardiomyocytes from myocardial damage. H9c2 cardiomyocytes, H2O2 injury protection, ATPLite, 2 h. protection from H2O2 cell death, % at 20 µM. 360,000 tested, 0.63% active;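 active = compounds giving at least 50% protection of heart cells from peroxide-induced death in the single-dose screen, raw or plate-pattern-corrected value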;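 also: 0% = DMSO wells with peroxide and 100% = DMSO wells without peroxide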
A3G deaminase: APOBEC3G (human) deaminase inhibition | 330,000 tested, 0.28% active | AID 493012 | recombinant A3G, ssDNA deamination FAM/TAMRA fluorescence | inhibition, % at 20 µM | Q9HC16;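 active = inhibition of at least 40% at 20 µM, with no more than 30% in the related APOBEC3A deaminase screen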;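 also: plate controls were DMSO wells with A3G for no effect and wells lacking A3G enzyme for full effect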
Target sequence (Q9HC16 whole entry, looked up): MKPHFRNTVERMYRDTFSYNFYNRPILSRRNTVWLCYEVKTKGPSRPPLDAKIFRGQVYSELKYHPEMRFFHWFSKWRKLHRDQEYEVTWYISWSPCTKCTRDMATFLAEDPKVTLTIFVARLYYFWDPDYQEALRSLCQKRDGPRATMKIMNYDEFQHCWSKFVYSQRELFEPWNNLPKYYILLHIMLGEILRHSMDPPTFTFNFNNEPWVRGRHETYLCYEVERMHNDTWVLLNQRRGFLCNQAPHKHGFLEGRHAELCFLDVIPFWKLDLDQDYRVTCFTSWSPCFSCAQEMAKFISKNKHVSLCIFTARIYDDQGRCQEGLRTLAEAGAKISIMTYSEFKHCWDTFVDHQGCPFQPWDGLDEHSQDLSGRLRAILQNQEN
PfG6PD inh: PfG6PD (Plasmodium falciparum) enzyme inhibition; inhibition, % at 20 µM; 350,000 tested, 0.78% active; PfGluPho enzyme, NADPH resazurin-diaphorase fluorescence;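 active = inhibition reaching at least a set limit at 20 µM in the primary screen, cut at about 59% in these data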;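 also: 0% = DMSO wells with substrate and 100% = DMSO wells lacking glucose-6-phosphate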
A3A deaminase: human APOBEC3A DNA deaminase inhibition; P31941; recombinant A3A, FAM/TAMRA ssDNA deamination fluorescence; inhibition, % at 20 µM; 330,000 tested, 0.41% active; AID 493011;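 active = at least 40% inhibition at 20 µM here, with at most 30% in a related deaminase screen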;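 also: plate controls were A3A with DMSO for no effect and wells lacking A3A enzyme for full effect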
Target sequence (P31941 whole entry, looked up): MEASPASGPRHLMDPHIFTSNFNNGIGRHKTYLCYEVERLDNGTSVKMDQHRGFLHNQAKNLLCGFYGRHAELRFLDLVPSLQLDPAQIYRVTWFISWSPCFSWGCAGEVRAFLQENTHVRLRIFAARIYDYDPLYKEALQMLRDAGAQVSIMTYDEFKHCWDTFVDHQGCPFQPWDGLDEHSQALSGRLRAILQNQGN
NadD block: blocks S. aureus nicotinate mononucleotide adenylyltransferase | inhibition, % at 20 µM | 360,000 tested, 0.78% active | purified NadD enzyme, colorimetric absorbance read-out | AID 602399; in the data active = inhibition above about 26%
TAG inh: reduces triacylglycerol accumulation in H9c2 cells; Nile Red lipid (TAG) fluorescence; cells loaded with 200 µM oleic acid; inhibition, % at 12.5 µM; 230,000 tested, 0.66% active;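 active = pattern-corrected inhibition of lipid staining of at least 50% with the nuclear-stain viability signal not falling by more than 50%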;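 also: 0% = DMSO wells and 100% = triacsin C control wells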
NadD inh conf: NadD (S. aureus) inhibition, single concentration confirmation | shares compounds with NadD block | purified S. aureus NadD, colorimetric enzyme assay | inhibition, % at 20 µM | 2,000 tested, 13% active; in the data active = inhibition mostly above about 42%, no sharp cut-off; inactive = mostly below about 42%
* hit, by the source's call; nt = not tested or not shown.

SMILES	Cardio protect	A3G deaminase	PfG6PD inh	A3A deaminase	NadD block	TAG inh	NadD inh conf
Cc1ccc(N2C(=O)CC(N(CCc3ccccc3)C(=S)Nc3ccc(N(C)C)cc3)C2=O)cc1 (stereo unspecified)	-4.8	-3.6	-4.4	-2.7	37.4*	-3.6	35.3*
O=C(O)c1ccc(/C=N/NC(=O)c2ccc(CN3c4cccc5cccc(c45)S3(=O)=O)cc2)cc1	-2.8	1.9	19.2	6.3	29.6*	2.1	66.2*
Nc1c(C(=O)Nc2ccc(S(=O)(=O)N3CCCC3)cc2)sc2nc3cc4c(cc3cc12)CCC4	-5.1	nt	9.3	nt	31.9*	nt	0.4
O=C(Nc1ccc(N2CCCC2)cc1)c1ccc([N+](=O)[O-])cc1Cl	-3.3	-4.8	-5.3	-5.9	35.9*	nt	-1.7
O=C(Nc1cccc(-c2csc(Nc3ccc(Cl)cc3)n2)c1)c1ccccc1	8.7	-2.5	23.6	-2.8	3.0	41.7	nt
CCc1ccc(-c2nc(SCC(=O)N3CCOCC3)n[nH]2)cc1	-15.2	-3.6	3.2	-1.4	2.7	8.5	nt
CCOc1ccc(C(=O)Nc2cc(NC(=O)c3ccc(OCC)c(Cl)c3)cc(C(=O)O)c2)cc1Cl	5.5	-10.8	-19.1	-3.5	30.2*	-13.5	13.2
O=C1CCCC2=C1C(c1ccccc1)C1C(=O)c3ccccc3C1=N2 (stereo unspecified)	6.3	-1.1	30.2	1.2	-0.6	nt	nt
Cc1cccn2c(=O)c(/C=C(\C#N)S(=O)(=O)c3ccccc3)c(N3CCN(c4ccccc4)CC3)nc12	1.5	-3.1	-11.1	1.8	43.4*	nt	0.7
Cc1cccc2sc(NNC(=O)c3cc(=O)c4ccccc4o3)nc12	11.3	-3.1	24.8	0.2	45.2*	-2.6	60.0*
N=C1/C(=C\c2ccc(Br)o2)C(=O)N=C2SC(CC(=O)N3CCOCC3)=NN12	-5.2	8.0	-12.4	20.8	0.7	nt	nt
COc1cc(NC(=O)COC(=O)CCc2nc3ccccc3c(=O)[nH]2)cc(OC)c1	15.1	-4.6	-0.5	-0.9	-3.4	-8.5	nt
O=C(O)CN1C(=O)CC(c2ccccc2)CC1=O	5.2	0.8	-27.3	3.3	-0.6	-7.1	nt
COc1ccc(C(=O)OCC(=O)c2ccc[nH]2)cc1	-4.2	-7.4	0.6	-2.7	-7.0	7.1	nt
Cc1ccc(-c2nnc3n2N=C(c2ccc(Br)cc2)CS3)cc1	-14.2	-10.7	-5.5	-3.9	4.4	nt	nt
CN(C)c1ccc(Sc2nnc(NC(=O)Nc3ccc(Cl)cc3Cl)s2)cc1	-5.9	-6.6	10.8	-2.9	39.1*	nt	6.6
NNC(=O)c1[nH]c2ccc([N+](=O)[O-])cc2c1-c1ccccc1	8.2	-5.3	8.7	0.6	4.0	nt	nt
Cn1c(=O)c(C(=O)CN2CCc3ccccc32)c(N)n(Cc2ccccc2)c1=O	-2.9	-5.2	13.2	0.5	62.5*	nt	15.4
COc1ccc(CCNC(=O)COC(=O)c2cncc(Br)c2)cc1OC	1.0	-6.5	-1.2	1.4	-2.7	-26.2	nt
Cc1ccc(NS(=O)(=O)c2cc(NC(=O)c3ccc4c(c3)NC(=O)CS4)ccc2Cl)c(C)c1	-0.2	32.1	44.8	-2.2	37.4*	11.1	52.2*
CSc1ccccc1NC(=O)COc1ccc(Cl)cc1C	-7.4	-4.3	6.2	-1.4	-0.7	nt	nt
Oc1nc(Nc2cccc(Cl)c2)sc1/C=C1\C=Nc2ccccc21	-6.7	-0.8	4.2	-1.4	17.6	nt	nt
Cc1ccc(-c2csc(/C=C3\SC(C)C(=O)N3CC(=O)Nc3ccccc3F)n2)cc1 (stereo unspecified)	-16.0	2.5	-4.4	-1.5	31.9*	-7.4	14.6
O=C(Nc1ccon1)Nc1ccccc1C(F)(F)F	1.9	-6.0	-12.5	-1.5	1.2	-3.6	nt
Cc1nc(N2CCN(S(=O)(=O)c3ccccc3)CC2)c2cc(-c3ccccc3)sc2n1	-4.6	-5.1	3.3	-1.6	41.4*	nt	4.5
SMILES	Cardio protect	A3G deaminase	PfG6PD inh	A3A deaminase	NadD block	TAG inh	NadD inh conf
COc1cccc(-n2c(=S)sc3c(=O)n(-c4ccccc4OC)c(=S)[nH]c32)c1	-1.4	-6.0	39.1	-5.1	13.6	6.7	nt
COc1ccc2c(c1)C(=O)N1[C@H]3c4cc(Br)ccc4OC[C@@H]3[C@H](c3ccccc3)[C@]1(C)C(=O)N2	4.3	-8.6	10.1	-1.4	30.4*	19.5	24.8
Oc1c(Cl)cc(Cl)cc1C=Nc1ccccc1N1CCCC1	nt	-9.0	nt	-1.5	nt	nt	nt
O=c1cc(CN2CCN(S(=O)(=O)c3cccc(Cl)c3)CC2)c2ccc(O)cc2o1	54.0*	-1.8	-0.2	6.5	35.0*	17.4	41.0
Cc1ccc(NC(=O)COc2ccc(/C=N/NC(=O)CSCc3ccccc3)cc2)cc1	3.8	1.0	-11.3	2.4	-1.1	nt	nt
Cc1ccc(-c2c(C(=O)Nc3ccccc3C)c(C)[nH]c(=S)c2C#N)o1	1.6	5.1	42.5	0.5	31.4*	nt	3.3
CCOc1ccc(C2Nc3cccc4cccc(c34)N2)cc1OC	7.0	-1.0	54.1	-1.1	19.9	26.8	nt
COCCn1c(C)cc(C2=NNC(=Nc3ccc(Cl)cc3Cl)SC2)c1C	-4.2	-2.2	30.9	-1.9	35.6*	nt	3.1
Cn1c(O)c(C=Nc2ccc(N3CCOCC3)cc2)c(=O)n(C)c1=S	9.9	nt	7.2	nt	3.3	-8.0	nt
COc1ccccc1N1CCN(c2ccc3c(c2)S(=O)(=O)c2cccc(C(=O)NCc4cccc(F)c4)c2C3=O)CC1	38.1	nt	7.4	nt	30.9*	9.1	18.4
S=c1[nH]nc(COc2ccc(Cl)cc2)n1C1CCCCC1	-7.5	-5.1	-13.4	-6.8	34.5*	nt	32.8
CCO[C@@H]1OC(C(=O)O)=C[C@H](c2ccc(Br)cc2)[C@H]1CCCO	5.8	-7.8	1.0	-4.1	-11.1	15.9	nt
O=C(NCC(F)(F)F)c1ccc(S(=O)(=O)Nc2ccccc2N2CCCC2)cc1	-1.2	1.4	11.1	-2.0	39.6*	-4.0	11.0
O=C(NNc1nc2ccc(Cl)cc2s1)c1cc(-c2cccs2)nc2ccccc12	20.2	-6.5	-20.3	-3.9	44.0*	20.6	47.6*
COc1ccc2c(c1)C(=O)N1[C@H]3c4cc(Cl)ccc4OC[C@@H]3[C@H](c3ccccc3)[C@]1(C)C(=O)N2	-1.5	-10.4	-17.9	-4.3	22.1	22.0	nt
COc1ccc(/C=N/NC(=O)Cc2csc(Nc3cccc(C(F)(F)F)c3)n2)c(OC)c1	-36.8	-4.8	24.4	-0.4	33.0*	nt	45.4
